Rows were chosen to be rich in hits. Some 1.1% of all compounds tested hit in one or more screens of this group.
KCNH2 3.1 inh = qHTS for Inhibitors of KCHN2 3.1: Mutant qHTS; U2OS KCNH2 3.1, thallium flux FluxOr; hits give low values; activity change, % (tested at about 1.8 µM); 340,000 compounds, 0.95% hits; AID 720553, 2013;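 active = maximum activity change below -70%; inconclusive = maximum activity change from -70% to -50%; inactive = maximum activity change above -50%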;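 also: thallium influx rate constant from kinetic fluorescence after stimulation buffer; % is scaled to controls: 0 for no effect and ±100 for the full control effect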
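FluxOr-based Tl+ influx in U2OS cells transduced with KCNH2 3.1 virus; rate constants normalized to DMSO controls.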
Menin-MLL FL inh = qHTS Assay for Inhibitors Targeting the Menin-MLL Interaction in MLL Related Leukemias: Competition With Fluorescein Labeled MLL-derived Peptide | Fluorescence polarization, fluorescein-MLL peptide displacement from menin | FP activity change, % at 61.4 µM | 290,000 tested, under 10 active | AID 1766, 2009; active = well fitted curve in the direction sought with a large enough effect in the polarisation, not every such curve was filed as active; inconclusive = small, poorly fitted or top-dose-only effect, or effect the other way, or a change in a side signal; inactive = no such curve, though single readings can be large or run the other way; the % refers to the polarisation; also: % of control where 0% means no effect
CXXC DNA block = qHTS Fluorescence Polarization Assay for Inhibitors of MLL CXXC domain - DNA interaction. MLL-CXXC / FITC-HOXA9 DNA fluorescence polarization. Potency, µM (highest dose often 115 µM), without a hit: at the top dose activity change, negative = inhibition, actives largely listed as inhibitors. 290,000 compounds, 0.037% hits; active = well fitted inhibition curve with a large enough effect in the polarisation, with a control signal flat, not every such curve was filed as active; inconclusive = small, poorly fitted or top-dose-only effect, or effect the other way, or a change in a side signal; inactive = no such curve, though single readings can be large or run the other way; the % refers to the polarisation; also: potency is read from the fitted curve at half-maximal effect
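Purified MLL-CXXC (added from a 7 uM solution) was preincubated 5 min at ambient with pinned compounds in 50 mM Tris-HCl pH 7.5, 50 mM NaCl, 1 mM DTT, 0.05% BSA. Fluorescein-labeled HOX-A9 DNA (50 nM solution) followed, 30 min, then polarization read.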
hERG WT inh = qHTS for Inhibitors of KCHN2 3.1: Wildtype qHTS; Voltage-gated inwardly rectifying potassium channel KCNH2 (Homo sapiens), Q12809; U2OS, BacMam KCNH2, thallium flux FluxOr; hits give low values; activity change, % at 1.84 µM; 340,000 compounds, 0.37% hits; AID 720551, 2013;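 active = maximum activity change below -70%; inconclusive = maximum activity change between -70% and -50%; inactive = maximum activity change above -50%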; also: % is scaled to controls: 0 for no effect and ±100 for the full control effect
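U2OS cells were transduced with wild-type KCNH2 virus (2.03 x 10^8 / mL) for 4 h at room temperature, then cultured overnight at 37 C. Thallium flux was read with FluxOr dye. Rate constants were normalized to DMSO controls.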
Menin-MLL TR inh = qHTS Assay for Inhibitors Targeting the Menin-MLL Interaction in MLL Related Leukemias: Competition With Texas Red Labeled MLL-derived Mutant Peptide | O00255 | Menin + Texas Red MLL mutant peptide, fluorescence polarization | Potency, µM (highest dose often 61.6 µM), for the others: at the highest dose FP activity change, negative = inhibition, most hits filed as inhibitors | 270,000 compounds, 0.23% hits | AID 1768, 2009; active = well fitted inhibition curve with a large enough effect in the polarisation, with a control signal flat, not every such curve was filed as active; inconclusive = small, poorly fitted or top-dose-only effect, or effect the other way, or a change in a side signal; inactive = no such curve, though single readings can be large or run the other way; the % refers to the polarisation; also: potency is read from the fitted curve at half-maximal effect; % of control where 0% means no effect
Starred values were filed as active, the others as inactive; ? = inconclusive; . = no result given; + = active, no number; [ ] = dose if it differs, or a comment.

SMILES | KCNH2 3.1 inh | Menin-MLL FL inh | CXXC DNA block | hERG WT inh | Menin-MLL TR inh
CCN1CCN(C(c2cccs2)C(C)NS(=O)(=O)c2ccc(C)cc2)CC1 (stereo not drawn) | -76* | -3 | 8% | . | -3%
O=C(CCCCC(=O)NN=Cc1ccc(Cl)cc1)NN=Cc1ccc(Cl)cc1 | -44 | . | . | 3 | .
O=c1c(Cc2c(F)cccc2Cl)c(O)ccn1CCc1ccccn1 | -92* | -2 | 2% | -4 | 2%
CC[C@H](C)[C@H](NC(=O)CNC(=O)[C@@H](NC(=O)[C@@H](NC(=O)[C@H](Cc1ccc(O)cc1)NC(=O)[C@H](CC(C)C)NC(=O)[C@H](C)NC(=O)[C@H](CCC(N)=O)NC(=O)CNC(=O)[C@@H]1CCCN1C(=O)CNC(=O)[C@H](Cc1ccccc1)NC(=O)[C@H](Cc1cnc[nH]1)NC(=O)[C@@H](NC(=O)CNC(=O)[C@H](CCCNC(=N)N)NC(=O)[C@H](CCCNC(=N)N)NC(=O)[C@@H](NC(=O)[C@H](CC(N)=O)NC(=O)[C@@H](N)CS)[C@@H](C)O)[C@@H](C)CC)[C@@H](C)O)[C@@H](C)O)C(=O)O | . | -1 | . | . | -24%
O=C(O/N=C\c1ccc(N2CCCCC2)c([N+](=O)[O-])c1)c1c(F)cccc1F | ? | 2 | -5% | -10 | 14%
COc1ccc(/C=N/NC(=O)c2cccnc2)cc1CN1CCN(c2ccc(F)cc2)CC1 | -80* | 1 | 13% | -18 | -7%
S=c1[nH]nc(CSCCOc2ccc(Cl)cc2Cl)o1 | -166* | -5 | -1% | -154* | .
COc1ccc(NC(=O)C2CC2(Cl)Cl)cc1S(=O)(=O)N1CCCCC1 (stereo not drawn) | 10 | . | . | -2 | .
Cn1c(O)c(N=NC(=O)CNC(=O)/C=C/c2ccccc2)c2ccccc21 | -184* | 3 | 21% | 6 | -15%
COc1ccc(-c2nc3ccccn3c2NCc2ccc3c(c2)OCO3)cc1 | -23 | 2 | 1% | 7 | 4%
CCCCN(C(=O)CSCC(=O)Nc1ccc(C)cc1)c1c(N)n(CCCC)c(=O)[nH]c1=O | 13 | . | . | -2 | .
CCCCCCNC(=O)Nc1ccc(S(=O)(=O)Nc2ccc(CCNC[C@H](O)COc3ccc(O)cc3)cc2)cc1 | . | -1 | . | . | 33%
O=C(c1cccc(C(F)(F)F)c1)C1CCCN(Cc2cccn2-c2ccccn2)C1 (stereo not drawn) | -109* | 3 | 0% | ? | -11%
C/C(CCC(=O)OC[C@@H]1O[C@H](C#Cc2ccccc2)C=C[C@@H]1Oc1ccc(C)cc1)=N/O[C@@H](C)CN1CCCCc2nc(C)c(C)cc21 | . | -5[11.7 µM] | . | . | -13%[11.7 µM]
COc1cc(CN(C)C(C)C(=O)Nc2ccc([N+](=O)[O-])cc2Cl)ccc1OC(F)F (stereo not drawn) | ? | -2 | 4% | -95* | -4%
O=C(OCc1cn([C@H]2C[C@H](c3ccc(Cl)cc3)N(C(=O)C3CCCCC3)C[C@@H]2O)nn1)c1ccccc1 | -82* | . | . | -37 | .
O=C(O)c1ccccc1SC1CC(=O)N(c2cccc3ccccc23)C1=O (stereo not drawn) | -23 | 1 | -13% | 4 | .
Clc1ncccc1-c1nnn(-c2ccccc2Br)n1 | 13 | -3 | 5% | 1 | 2%
CNC(=O)C(=O)NCC1OCCN1S(=O)(=O)c1ccc(C)cc1 (stereo not drawn) | -5 | . | 4% | -207* | .
CC(C)CO/N=C1/[C@H]2O[C@@H]2[C@@H](O)[C@H]2[C@H]1CCn1c(=O)n(C)c(=O)n12 | . | -1[11.7 µM] | . | . | -4%[11.7 µM]
CCN(CC)c1ccc(CNc2nc3ccccc3n2CCN2CCOCC2)cc1 | -77* | 4 | 4% | 23 | ?
CCc1cccc(CC)c1NC(=O)C(NS(=O)(=O)c1cccs1)c1ccccc1 (stereo not drawn) | -3 | -3 | 8% | -8 | ?
CC(C)CN1CCC(=O)N([C@H](CSc2ccccc2)Cc2ccccc2)CC1 | -101* | 1 | 10% | -1 | -6%
CC12CCC(C1)C(C)(C)C2=O (stereo not drawn) | . | 3 | 5% | . | -1%
O=C1OC(O)c2cccc3cccc1c23 (stereo not drawn) | -71* | . | . | 5 | .
Cc1cc(C)n2nc(SCc3ccccc3C(=O)O)nc2n1 | -191* | -3 | -1% | -144* | -15%
CCOCCCNC(=O)CN1C(=O)NC(Cc2c[nH]c3ccccc23)C1=O (stereo not drawn) | 2 | -7 | 5% | 18 | 6%
CN1CCC(Oc2ccccc2Sc2ccccc2)CC1 | 5 | 4 | 8% | -71* | -1%
CCOC(=O)c1c(N)nn(C(C)=O)c1-c1ccccc1 | -73* | 2 | 5% | -8 | 6%
